Among the test systems are HT29 colon; SNB-75 CNS; SNB-19 CNS; U251 CNS; PC-3 prostate; SK-MEL-5 melanoma; UACC-62 melanoma; LOX IMVI melanoma; SK-MEL-28 melanoma; SK-MEL-2 melanoma; EKVX NSCLC; SN12C renal; UO-31 renal; TK-10 renal; ACHN renal; CAKI-1 renal; A498 renal; MOLT-4 leukemia; SR leukemia; CCRF-CEM leukemia.
Experiment in all cases: NCI-60 one-dose screen, 48 h (100 = growth as untreated, 0 = no growth, -100 = all killed)
Conditions in all cases: 10 µM

SMILES strings stand for the structures. The panel holds about 83,000 compounds, 20% with a hit somewhere; the sample as a whole holds those more often.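 Single-dose data. Exposure time 48 hours. Values below 10 considered active.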 Values without a mark were called inactive. Active and inactive are the calls of the source.

In the case of `O=C(O)CN1C(=O)c2cccc3cccc(c23)C1=O`, the growth in the test on HT29 colon was 100%; with SNB-75 CNS it was 89.4%; in the test on SNB-19 CNS it was 99.2%; in the test on U251 CNS it was 97.4%; in the test on PC-3 prostate, 104%; in the test with SK-MEL-5 melanoma it was 106%. Also, the growth with UACC-62 melanoma was 100%; with LOX IMVI melanoma it was 98.6%; with SK-MEL-28 melanoma it was 109%; in the test on SK-MEL-2 melanoma, 111%; with EKVX NSCLC, 82.6%; with SN12C renal, 95.4%. In addition, the growth is 97.1% in the test on UO-31 renal; 114% with TK-10 renal; 101% with ACHN renal; 89% in the test with CAKI-1 renal; 85.9% with A498 renal; 115% in the test with MOLT-4 leukemia. For the same compound, in the test with SR leukemia, the growth is 112%.
Take `O=C1C(c2ccccc2)C2C=CC(C2)N1O` (stereo unspecified): the growth with HT29 colon is 97.9%; in the test on SNB-75 CNS, 107%; with SNB-19 CNS it was 106%; with U251 CNS, 109%; in the test on PC-3 prostate, 98.2%; in the test on SK-MEL-5 melanoma it was 106%. Further, the growth with UACC-62 melanoma is 101%; in the test with LOX IMVI melanoma, 99.6%; in the test with SK-MEL-28 melanoma, 118%; in the test on SK-MEL-2 melanoma, 103%; in the test with EKVX NSCLC, 101%; in the test with SN12C renal it was 102%. Besides, the growth with UO-31 renal was 68%; with TK-10 renal, 101%; with ACHN renal it was 107%; with CAKI-1 renal, 106%; in the test on CCRF-CEM leukemia it was 82.6%; with MOLT-4 leukemia, 92.5%. The growth in the test on SR leukemia is 105%.
In the case of `O=C1C(=O)c2ccccc2C(O)=C1CCCc1ccc(C2CCCCCC2)cc1`, the growth with HT29 colon is 28.5%; with SNB-75 CNS, 49.3%; with SNB-19 CNS, 52.8%; in the test with U251 CNS, 46.1%; in the test on PC-3 prostate it was 20.9%; in the test with SK-MEL-5 melanoma, 25.2%. Further, the growth in the test with UACC-62 melanoma was 46.6%; in the test on LOX IMVI melanoma, 16.5%; with SK-MEL-28 melanoma, 49.7%; with SK-MEL-2 melanoma, 88.1%; in the test with EKVX NSCLC, 24.9%; with SN12C renal, 53.4%. Further, the growth in the test on UO-31 renal is 24.2%; with TK-10 renal, 61%; in the test with ACHN renal, 38.6%; in the test with CAKI-1 renal it was -34.2% (active); in the test with CCRF-CEM leukemia, 34.7%; in the test with MOLT-4 leukemia, 49.2%. Besides, in the test with SR leukemia, the growth is 38%.
As to `CC1CN(Cc2ccccc2)C(=O)NC1=O` (stereo unspecified), the growth in the test on HT29 colon was 109%; in the test with SNB-75 CNS, 106%; in the test with SNB-19 CNS, 92%; in the test on U251 CNS, 108%; in the test with PC-3 prostate, 92.7%; in the test with SK-MEL-5 melanoma, 106%. The growth in the test on UACC-62 melanoma was 96%; with LOX IMVI melanoma it was 103%; with SK-MEL-28 melanoma, 114%; in the test with SK-MEL-2 melanoma, 102%; with EKVX NSCLC, 121%; in the test with SN12C renal, 91.1%. In addition, the growth with UO-31 renal is 85.7%; with TK-10 renal it was 104%; with ACHN renal, 109%; in the test with CAKI-1 renal, 116%; in the test with A498 renal, 121%; with CCRF-CEM leukemia, 103%. The growth is 94.2% in the test with MOLT-4 leukemia and 101% in the test with SR leukemia.
For the compound `COc1ccc2c(c1)/C(=C\c1c[nH]c3ccc(OC)cc13)C(=O)N2`, the growth with HT29 colon was 24.9%; in the test with SNB-75 CNS, 46.7%; in the test on SNB-19 CNS, 77.3%; with U251 CNS it was 56.2%; in the test on PC-3 prostate it was 60.6%; in the test with SK-MEL-5 melanoma, 46.3%. Besides, the growth is 39.3% in the test with UACC-62 melanoma; 35.9% in the test with LOX IMVI melanoma; 71.7% in the test on SK-MEL-28 melanoma; 33.4% in the test on SK-MEL-2 melanoma; 47.8% in the test with EKVX NSCLC; 52.8% in the test with SN12C renal. Further, the growth in the test on UO-31 renal is 46.8%; in the test with TK-10 renal, 81.7%; in the test with ACHN renal it was 39.6%; in the test on CAKI-1 renal, 21.3%; in the test with A498 renal, 34.6%; in the test on CCRF-CEM leukemia, 28.6%. The growth in the test on MOLT-4 leukemia was 11.7%; with SR leukemia, 14.7%.
Consider `CCn1cc(C(=O)O)c(=O)c2cnc(N3CCCC3)nc21`, for which the growth with HT29 colon is 111%; in the test on SNB-75 CNS, 88.1%; in the test with SNB-19 CNS, 105%; in the test with U251 CNS, 103%; in the test on PC-3 prostate, 102%; in the test on SK-MEL-5 melanoma it was 102%. In addition, the growth with UACC-62 melanoma is 108%; in the test on LOX IMVI melanoma, 99.3%; with SK-MEL-28 melanoma, 113%; in the test on SK-MEL-2 melanoma, 97.7%; in the test on EKVX NSCLC, 93.7%; in the test on SN12C renal it was 110%. Also, the growth with UO-31 renal was 74.8%; with TK-10 renal, 116%; in the test with ACHN renal, 100%; in the test with CAKI-1 renal, 85.8%; in the test on A498 renal, 87.6%; in the test on MOLT-4 leukemia it was 108%. Besides, the growth with SR leukemia is 110%.
In the case of `O=C(Nc1ccc(Cl)c(Cl)c1)Nc1c(Oc2ccc(Cl)c(Cl)c2)ccc(Cl)c1S(=O)(=O)O`, the growth in the test on HT29 colon was 4.55% (active); in the test on SNB-75 CNS it was -11.6% (active); in the test on SNB-19 CNS it was 48.3%; in the test on U251 CNS, 22.1%; in the test with PC-3 prostate it was 19.6%; in the test with SK-MEL-5 melanoma, 7.15% (active). In addition, the growth in the test with UACC-62 melanoma is 31.6%; with LOX IMVI melanoma, 33.8%; with SK-MEL-28 melanoma, 54.8%; in the test on SK-MEL-2 melanoma, -1.82% (active); in the test on EKVX NSCLC, 38.2%; with SN12C renal, 36.4%. Besides, the growth in the test with UO-31 renal is 21.2%; with TK-10 renal, 25.3%; with ACHN renal, 61.2%; with CAKI-1 renal it was 12.1%; in the test on A498 renal, -13.3% (active); in the test on CCRF-CEM leukemia, 13.5%. For the same compound, the figures for the growth in the test with MOLT-4 leukemia and in the test with SR leukemia were 25% and 1.34% (active), respectively.
Consider `Cc1occc1-c1nnc(SCC(=O)c2ccc(NC(=O)CC(C)C)cc2)o1`, for which the growth is 113% with HT29 colon; 111% in the test on SNB-75 CNS; 95.8% with SNB-19 CNS; 105% with U251 CNS; 100% in the test on PC-3 prostate; 94.9% with SK-MEL-5 melanoma. The growth in the test with UACC-62 melanoma was 104%; with LOX IMVI melanoma it was 105%; in the test on SK-MEL-28 melanoma, 123%; with SK-MEL-2 melanoma, 90.8%; in the test with EKVX NSCLC, 103%; in the test on SN12C renal, 107%. Besides, the growth in the test with UO-31 renal is 93.7%; with TK-10 renal, 123%; with ACHN renal it was 109%; in the test on CAKI-1 renal it was 84.1%; with A498 renal, 118%; in the test with CCRF-CEM leukemia, 93.4%. Further, the growth in the test with MOLT-4 leukemia is 100%; in the test with SR leukemia it was 7.85% (active).

These data come from PubChem BioAssay (NCI).
